# Results: PubChem BioAssay (Tox21)
# Inconclusive results are not listed. Where a call stands in place of a potency, no number is given. Values without a mark were called inactive. The source made the active and inactive calls. The call rests on the fitted dose curve; in most records, active means well fitted curve in the direction sought with a large enough effect in the repeat runs; inconclusive means weak or mixed curves; inactive means no such curve, though single readings can be large; an effect the other way counts as inactive or inconclusive.
# Assay: qHTS assay to identify small molecule antagonists of the retinoic acid receptor (RAR) signaling pathway (AID 1159552; further: nearly all actives have a fitted effect of over 50% in size)
# Conditions: C3RL4 RARE luciferase reporter, retinol-stimulated, 6 h; series mostly up to 92.4 µM
# How it was run: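 Retinol signaling pathway inhibitors screened in C3RL4 RARE-luciferase reporter cells seeded overnight at 37 C, then compounds added with 1 uM (final) retinol as pathway substrate. After 6 hr at 37 C, luciferase luminescence read after 30 min at room temperature.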
SMILES,outcome,"activity, negative = inhibition"
Nc1cccc(O)c1,inactive,
Cc1ccc2ccc(Cl)cc2n1,inactive,
O=S(=O)(O)c1ccc2cc(O)c(S(=O)(=O)O)cc2c1,inactive,
O=C1c2ccccc2C(=O)c2cc(S(=O)(=O)O)ccc21,inactive,
CC(=O)/C=C/C1C(C)=CCC(C)C1(C)C (centres undefined),inactive,
CCCOC(=O)C(C)O (centres undefined),inactive,
COC(=O)C1CC(=O)C(C(=O)OC)CC1=O (centres undefined),,-2.77% [at 8.39 µM]
Oc1ccccc1-c1nnco1,inactive,
O=C(O)c1ccc(Cl)cc1Cl,inactive,
O=C1c2ccccc2C(=O)C1c1ccccc1,inactive,
BrCc1cccc(Oc2ccccc2)c1,inactive,
CCOCCOC(=O)/C=C/c1ccc(OC)cc1,inactive,
CC(C)=CCOC(=O)c1ccccc1,inactive,
O=C(/N=N/C(=O)OCc1ccccc1)OCc1ccccc1,inactive,
CC(=O)Nc1ccc(S(=O)(=O)Nc2ccc([N+](=O)[O-])cc2)cc1,inactive,

# Assay: qHTS assay to identify small molecule agonists of the retinoic acid receptor (RAR) signaling pathway (AID 1159553); further: potency means the concentration at half of the fitted maximal effect
# Conditions: C3RL4 RARE luciferase reporter, agonist, 6 h; series mostly up to 73.3 µM
# How it was run: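 C3RL4 cells carrying a RARE luciferase reporter were plated overnight at 37 C, then exposed to compounds in DMSO for 6 hr at 37 C and 5% CO2. Luminescence was read 30 min after luciferase reagent addition at room temperature.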
row,SMILES,Potency
1,CC(=O)OC(C)OC(=O)C(C)c1ccc(-c2ccccc2)c(F)c1 (centres undefined),inactive
2,NCCN1CCOCC1,inactive
3,O=P(O)(O)OP(=O)(O)O,inactive
4,O=C(OCC1(COC(=O)c2cccnc2)CCCC(COC(=O)c2cccnc2)(COC(=O)c2cccnc2)C1O)c1cccnc1,inactive
5,C#CC(C)N(C)C(=O)Nc1ccc(Cl)cc1 (centres undefined),38.5 µM (active)
6,c1ccc2c(c1)ccc1c3ccccc3ccc21,3.94 µM (active)
7,N[C@@H](CCC(=O)Nc1ccc([N+](=O)[O-])cc1)C(=O)O,inactive
8,CC(COC(C)(C)C)OCCCO (centres undefined),inactive
9,CCOc1cc([N+](=O)[O-])c(OCC)cc1N1CCOCC1,inactive
10,Cc1cc(NC(=O)C2=C(O)c3ccccc3S(=O)(=O)N2C)no1,inactive
11,CC(=O)Nc1cccc(C)c1,inactive
12,N[C@@H](CCC(=O)N[C@@H](CS)C(=O)NCC(=O)O)C(=O)O,inactive
13,Nc1cccc(O)c1,inactive
14,Cc1ccc2ccc(Cl)cc2n1,inactive
15,O=C1c2ccccc2C(=O)c2cc(S(=O)(=O)O)ccc21,inactive
16,O=C1c2ccccc2C(=O)C1c1ccccc1,inactive
17,BrCc1cccc(Oc2ccccc2)c1,inactive
18,CCOCCOC(=O)/C=C/c1ccc(OC)cc1,33.5 µM (active)
19,CC(C)=CCOC(=O)c1ccccc1,inactive
